# In PubChem BioAssay:
# Calls of active or inactive are those of the source. Unless noted, the rule behind the calls is not given here.
# Columns and labels:
# [1] = LFS_MB_P medulloblastoma growth inhibition, cell-based, chromothripsis tumors, cisplatin or BGB combos (AID 1671449; in the data active = inhibition above about 80%;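 note: cells exposed for 96 hours; 0% = vehicle DMSO and 100% = killing by high DMSO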); conditions: LFS_MB_P medulloblastoma cells
# [2] = HDN33 neuroblastoma growth inhibition, cell-based, chromothripsis tumors, cisplatin or BGB combos (AID 1671450; in the data active = inhibition above about 80%;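 note: cells exposed to compound for four days; 0% = vehicle DMSO and 100% = cell killing by high DMSO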); conditions: HDN33 neuroblastoma cells, stronger effect = higher value
# [3] = ICB984 medulloblastoma cell growth inhibition, synergistic combos for chromothripsis tumors, cisplatin or BGB combos (AID 1671451); conditions: ICB984 medulloblastoma cells, drug combinations, stronger effect = higher value;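 note: cells exposed for 96 hours before readout; 0% = vehicle DMSO and 100% = killing by high DMSO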
# [4] = LFS_MB_1R medulloblastoma cell growth inhibition, synergistic combos for chromothripsis tumors, cisplatin or BGB combos (AID 1671452; in the data active = inhibition above about 80%;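 note: cells exposed for 96 hours before readout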); conditions: LFS_MB_1R medulloblastoma cells, stronger effect = higher value
# [5] = HTB85 osteosarcoma cell growth inhibition, synergistic combos for chromothripsis tumors, BGB or cisplatin IC20 combos (AID 1671453; in the data active = inhibition above about 80%;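 note: cells exposed for 96 hours before readout; 0% = vehicle DMSO and 100% = high DMSO killing control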); conditions: HTB85 osteosarcoma cells, drug combinations, stronger effect = higher value
# [6] = CRL2098 osteosarcoma cell growth inhibition, synergistic combos for chromothripsis tumors, BGB or cisplatin IC20 combos (AID 1671454; in the data active = inhibition above about 80%;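 note: cells exposed for 96 h before readout; 0% = vehicle DMSO and 100% = killing by high DMSO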); conditions: CRL2098 osteosarcoma cells, drug combinations, stronger effect = higher value
# [7] = HD-MB03 medulloblastoma cell growth inhibition, synergistic combos for chromothripsis tumors, BGB or cisplatin IC20 combos (AID 1671455; in the data active = inhibition above about 83%;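 note: 0% = vehicle DMSO and 100% = high DMSO as cytotoxic control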); conditions: HD-MB03 medulloblastoma cells, stronger effect = higher value
# [8] = UWB1.289 ovarian carcinoma cell growth inhibition, synergistic combos for chromothripsis tumors, BGB or cisplatin combos (AID 1671456; in the data active = inhibition above about 80%;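 note: cells exposed to compound for four days; 0% = vehicle DMSO and 100% = killing by high DMSO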); conditions: UWB1.289 ovarian carcinoma cells, stronger effect = higher value
# [9] = LFS_MB_2R medulloblastoma cell growth inhibition, synergistic combos for chromothripsis tumors, cisplatin combos (AID 1671457; in the data active = inhibition above about 80%;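 note: cells exposed to compound for four days before readout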); conditions: LFS_MB_2R medulloblastoma cells, stronger effect = higher value
# [10] = MDA-MB-436 breast carcinoma cell growth inhibition, synergistic combos for chromothripsis tumors, BGB or cisplatin combos (AID 1671458); conditions: MDA-MB-436 breast carcinoma growth inhibition, drug combinations, stronger effect = higher value;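 note: cells exposed for 96 hours; 0% = vehicle DMSO and 100% = killing by high DMSO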
# [11] = UWB1.289_BRCA1 ovarian cancer growth, cell-based, BGB or cisplatin combinations (AID 1671459; in the data active = inhibition above about 80%); conditions: UWB1.289 BRCA1 ovarian carcinoma, drug combinations, stronger effect = higher value
# [12] = human astrocyte viability loss, single and combined drugs, cytotoxicity control for chromothriptic childhood tumor combination screen, cell-based, BGB or cisplatin IC20 combos (AID 1671460; in the data active = inhibition above about 80%;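 note: cells exposed to compounds for 96 hours before viability readout; 0% = vehicle and 100% = killing control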); conditions: Human astrocytes, drug combinations, stronger effect = higher value
# [13] = growth inhibition of BT084 medulloblastoma cells, cell-based, ICGC_MB145, cisplatin and BGB IC40 combos (AID 1671461; in the data active = inhibition above about 80%;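 note: cells exposed to drugs for 96 hours; 0% = vehicle DMSO and 100% = high DMSO full killing control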); conditions: drug combinations, stronger effect = higher value
# [14] = growth inhibition of RCMB18 medulloblastoma cells, cell-based, cisplatin and BGB IC40 combos (AID 1671462; in the data active = inhibition above about 80%;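 note: cells exposed to compound for four days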); conditions: stronger effect = higher value
# [15] = growth inhibition of CRL1545 osteosarcoma cells, cell-based, cisplatin and BGB IC20 combos (AID 1671464; in the data active = inhibition above about 80%;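 note: cells exposed to compound for 96 hours before readout; 0% = vehicle DMSO and 100% = high DMSO killing control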); conditions: stronger effect = higher value
# [16] = antimalarial activity against Dd2 strain (AID 2302;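 active = growth inhibition above 50% at the single 2 µM test dose, taken to imply half-maximal potency below 2 µM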;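 note: 0% = DMSO untreated growth and 100% = chloroquine plus artemisinin killed control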); conditions: P. falciparum Dd2 in RBCs, LDH growth readout, 72 h; at 2 µM; stronger effect = higher value
# [17] = HepG2 cytotoxicity, primary screen, cytotoxicity control for P. falciparum antimalarial project, cell-based, ATP luminescence (AID 2303;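 active = inhibition above 50%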;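 note: 0% = DMSO wells and 100% = digitonin-killed cells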); conditions: HepG2 viability, 24-48 h, at 10 µM, stronger effect = higher value
# [18] = target: L-lactate dehydrogenase (Plasmodium falciparum (isolate CDC / Honduras)) (UniProt Q27743); assay: PfLDH activity inhibition – cell lysate, 3D7 strain, counter-screen for P. falciparum growth inhibition project (AID 2304);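 note: 0% = vehicle and 100% = reference inhibitor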; conditions: P. falciparum 3D7 crude extract, LDH APAD/NBT absorbance; at 2 µM; stronger effect = higher value
# [19] = inhibition of 3D7 malaria parasite growth – strain 3D7 (AID 2306);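 note: 0% = DMSO wells and 100% = chloroquine plus artemisinin control wells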; conditions: P. falciparum 3D7 erythrocytic growth, LDH absorbance, 72 h; at 2 µM; stronger effect = higher value
# [20] = measured here: combination with BGB IC40, at 0.05 µM
# [21] = measured here: with BGB IC20 combination, at 0.5 µM
# [22] = measured here: with cisplatin IC20 combination, at 0.5 µM
# [23] = measured here: combination with cisplatin, at 0.5 µM
# [24] = measured here: combination with cisplatin, at 5 µM
# L-lactate dehydrogenase (Plasmodium falciparum (isolate CDC / Honduras)), sequence (Q27743 whole entry, looked up): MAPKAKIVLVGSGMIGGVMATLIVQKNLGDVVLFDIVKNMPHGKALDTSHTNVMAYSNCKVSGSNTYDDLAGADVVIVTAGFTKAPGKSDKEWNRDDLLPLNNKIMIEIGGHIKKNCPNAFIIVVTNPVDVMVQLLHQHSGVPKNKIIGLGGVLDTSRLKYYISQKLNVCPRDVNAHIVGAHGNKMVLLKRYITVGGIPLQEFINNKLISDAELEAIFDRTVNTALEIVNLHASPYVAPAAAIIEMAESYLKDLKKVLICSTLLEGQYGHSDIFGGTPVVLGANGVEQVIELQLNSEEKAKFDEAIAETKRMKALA
structure (smiles),measurement,setting,value
O=C1C(=Cc2cccnc2)C(=O)c2ccccc21,inhibition,"[1]; at 0.5 µM, stronger effect = higher value",-18.2% (inactive)
same,inhibition,"[1]; measured here: combination with BGB IC20, at 0.005 µM",-17.1%
same,inhibition,"[1]; measured here: combination with BGB IC40, at 0.005 µM",67.5%
same,inhibition,[1]; [20],-27.5%
same,inhibition,"[1]; measured here: combination with cisplatin, at 0.5 µM, stronger effect = higher value",-45.6%
same,inhibition,"[1]; measured here: combination with cisplatin, at 5 µM, stronger effect = higher value",-16.1%
same,inhibition,"[2]; BGB combo, at 5 µM",-24.2%
same,inhibition,[2]; at 0.5 µM,-0.8% (inactive)
same,inhibition,"[2]; cisplatin combo, at 5 µM",-15.7%
same,inhibition,[2]; [21],-14.2%
same,inhibition,[2]; [22],14.1%
same,inhibition,"[2]; single agent, at 5 µM",-16.1%
same,inhibition,"[3]; BGB IC20 combo, at 0.005 µM",0.337%
same,inhibition,"[3]; BGB IC40 combo, at 0.005 µM",-13.1%
same,inhibition,"[3]; BGB IC40 combo, at 0.05 µM",-4.84%
same,inhibition,[3]; at 0.5 µM,-25.7% (inactive)
same,inhibition,"[3]; cisplatin combo, at 0.05 µM",-10.2%
same,inhibition,"[3]; cisplatin combo, at 0.5 µM",-37.3%
same,inhibition,"[3]; cisplatin combo, at 5 µM",-28.8%
same,inhibition,"[3]; measured here: 5 uM single agent, at 5 µM",-20.5%
same,inhibition,[4]; at 0.5 µM,-8.72% (inactive)
same,inhibition,[4]; [20],-20.3%
same,inhibition,[4]; [23],-8.61%
same,inhibition,[4]; [24],-32.8%
same,inhibition,[5]; at 0.5 µM,-5.81% (inactive)
same,inhibition,"[5]; measured here: with BGB IC20, at 0.5 µM",0.006%
same,inhibition,"[5]; measured here: with BGB IC20, at 5 µM",-4.06%
same,inhibition,"[5]; measured here: with cisplatin IC20, at 0.5 µM",-17.7%
same,inhibition,"[5]; measured here: with cisplatin IC20, at 5 µM",0.224%
same,inhibition,"[5]; single agent, at 5 µM",6.13%
same,inhibition,[6]; at 0.5 µM,-26.6% (inactive)
same,inhibition,"[6]; measured here: combination with BGB at IC20, at 0.5 µM",-25.9%
same,inhibition,"[6]; measured here: combination with cisplatin at IC20, at 0.5 µM",-22.2%
same,inhibition,[7]; at 0.5 µM,-8.47% (inactive)
same,inhibition,"[7]; measured here: combo with BGB at IC20, at 0.5 µM",-12%
same,inhibition,"[7]; measured here: combo with cisplatin at IC20, at 0.5 µM",-5.96%
same,inhibition,[8]; at 0.5 µM,0.75% (inactive)
same,inhibition,"[8]; measured here: inhibition with BGB combination, at 0.05 µM",2.81%
same,inhibition,"[8]; measured here: inhibition with cisplatin combination, at 0.05 µM",-5.97%
same,inhibition,[9]; at 0.5 µM,-15.3% (inactive)
same,inhibition,[9]; [23],-19.2%
same,inhibition,[9]; [24],-18.7%
same,inhibition,[10]; at 0.5 µM,-13.9% (inactive)
same,inhibition,"[10]; measured here: BGB combination, at 0.5 µM",-13.8%
same,inhibition,"[10]; measured here: BGB combination, at 5 µM",-19.4%
same,inhibition,"[10]; measured here: cisplatin combination, at 0.5 µM",-27.6%
same,inhibition,"[10]; measured here: cisplatin combination, at 5 µM",-23.4%
same,inhibition,"[11]; BGB combination, concentration series, at 5 µM",-3.65%
same,inhibition,[11]; at 0.5 µM,-0.75% (inactive)
same,inhibition,"[11]; cisplatin combination, concentration series, at 5 µM",4.94%
same,inhibition,[12]; at 0.5 µM,5.07% (inactive)
same,inhibition,"[12]; measured here: combo with BGB IC20, at 0.5 µM",-3.05%
same,inhibition,"[12]; measured here: combo with cisplatin IC20, at 0.5 µM",0.407%
same,inhibition,[13]; at 0.5 µM,-7.01% (inactive)
same,inhibition,"[13]; cisplatin combination, at 0.5 µM",-1.5%
same,inhibition,"[13]; cisplatin combination, at 5 µM",-101%
same,inhibition,"[13]; measured here: BGB IC40 combination 0.05 uM, at 0.05 µM",-30.3%
same,inhibition,"[13]; single agent, at 5 µM",9.68%
same,inhibition,[14]; at 0.5 µM,-13.1% (inactive)
same,inhibition,"[14]; cisplatin combo, at 5 µM",4.14%
same,inhibition,"[14]; measured here: BGB IC40 combination, at 0.05 µM",-19.1%
same,inhibition,[14]; [23],-37%
same,inhibition,"[14]; single agent, at 5 µM",-5.07%
same,inhibition,[15]; at 0.5 µM,3.87% (inactive)
same,inhibition,[15]; [21],-10.3%
same,inhibition,[15]; [22],9.52%
same,inhibition,"[15]; single agent, at 0.05 µM",-45.6%
same,inhibition,"[15]; single agent, at 5 µM",-28.3%
O=[N+]([O-])c1cccc(-c2nc3ccc(C4=N[C@H]5CCCC[C@H]5N4)cc3[nH]2)c1,growth inhibition,[16],81% (active)
same,inhibition,[17],4% (inactive)
same,inhibition,[18],-7% (inactive)
same,growth inhibition,[19],101% (active)
Oc1ccc2ccccc2c1C=NNc1nc(Nc2ccccc2)nc(N2CCOCC2)n1,growth inhibition,[16],49% (inactive)
same,inhibition,[17],66% (active)
same,inhibition,[18],-5% (inactive)
same,growth inhibition,[19],100% (active)
CC(=NNC(N)=O)C1=C(O)C(c2ccccc2)N(C2CCCCC2)C1=O (stereo not drawn),growth inhibition,[16],96% (active)
same,inhibition,[17],59% (active)
same,inhibition,[18],0% (inactive)
same,growth inhibition,[19],93% (active)
O=[N+]([O-])c1ccc(C=NO)nc1,growth inhibition,[16],98% (active)
same,inhibition,[17],80% (active)
same,inhibition,[18],2% (inactive)
same,growth inhibition,[19],80% (active)
CCOc1cc(C=NNc2nc(C)cc(-n3nc(C)cc3C)n2)ccc1O,growth inhibition,[16],52% (active)
same,inhibition,[17],46% (inactive)
same,inhibition,[18],2% (inactive)
same,growth inhibition,[19],93% (active)
